Data as given in PubChem BioAssay (NCI).
This is part of a sample that, as a whole, favours compounds with a hit. Of some 79,000 tested, about 15% had one in any assay. No stated cut-off is given here; in the data, active means growth inhibition above about 70%; inactive means the rest.

Experiments:
[1] = NCI Yeast Anticancer Drug Screen. Data for the rad50 strain (AID 155);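 further: 0% = growth of vehicle-only cultures of the same strain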; conditions: S. cerevisiae rad50 strain growth inhibition; at 50.0 µM; stronger effect = higher value
Outline: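 Readout: growth inhibition relative to vehicle-treated cultures. Compound exposure was carried out in a genetically defined yeast strain deficient in DNA damage repair.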

[2] = NCI Yeast Anticancer Drug Screen. Data for the mec2-1 strain (AID 157); conditions: S. cerevisiae mec2-1 strain, at 50.0 µM, stronger effect = higher value
Outline: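 Growth inhibition is read against vehicle-treated controls after compound exposure of the mec2-1 yeast strain, which is defective in DNA damage repair or cell cycle control.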

[3] = NCI Yeast Anticancer Drug Screen. Data for the sgs1 mgt1 strain (AID 161);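 further: 0% = growth of cultures given vehicle only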; conditions: S. cerevisiae sgs1 mgt1 strain, at 50.0 µM, stronger effect = higher value
Outline: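 This yeast growth screen uses a strain with defined DNA-repair lesions; compound-treated growth is compared with vehicle-treated growth.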

[4] = NCI Yeast Anticancer Drug Screen. Data for the cln2 rad14 strain (AID 165);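 further: 0% = growth equal to vehicle treated cultures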; conditions: S. cerevisiae cln2 rad14 strain, at 50.0 µM, stronger effect = higher value
Outline: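 Growth inhibition, relative to vehicle-treated controls, is the read-out. The test organism is a yeast strain with defined genetic alterations, cln2 rad14.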

[5] = NCI Yeast Anticancer Drug Screen. Data for the bub3 strain (AID 167); conditions: S. cerevisiae bub3 mutant strain, at 50.0 µM, stronger effect = higher value
Outline: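 Readout: yeast growth inhibition, expressed relative to vehicle-only wells. The test organism is a mutant strain from a panel with lesions in DNA repair or checkpoint genes.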

[6] = NCI Yeast Anticancer Drug Screen. Data for the mlh1 rad18 strain (AID 175); conditions: S. cerevisiae mlh1 rad18 strain growth inhibition; at 50.0 µM; stronger effect = higher value
Outline: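 Cells of a genetically altered yeast strain, deficient in DNA damage repair, were treated with compound. Their growth was then compared with that of vehicle-treated cultures to give inhibition.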

Measured: growth inhibition

COc1ccc(-c2nn(CCO)c(=O)c(C#N)c2-c2ccc(OC)cc2)cc1
inactive: [1] 28.9% | [2] 1.3% | [3] 6.65% | [4] 7.3% | [5] 13.7% | [6] 5.9%

CC(=O)c1ccc(N=Nc2ccc3nonc3c2N)cc1
inactive: [1] -22.5% | [2] -4.35% | [3] -20.6% | [4] -10.2% | [5] 5.25% | [6] -9.45%

COc1cccc(C(=O)c2ccncc2)c1OC
inactive: [1] -10.2% | [2] -4.65% | [3] -5.6% | [4] 4.4% | [5] 1.1% | [6] -4.85%

CN(C)c1nc2ccccc2[nH]1
inactive: [1] 2.6% | [2] -4.25% | [3] 11.9% | [4] -1.35% | [5] -4.85% | [6] -2%

CCN(CC)CCN(C(=O)c1ccc(F)cc1)c1ccccc1N
inactive: [1] -13.2% | [2] -34.1% | [3] -23.6% | [4] -11.9% | [5] 3.85% | [6] -23.6%

NC(=O)c1sc(N2CCCC2)nc1N
inactive: [1] 13.2% | [2] 23.9% | [3] 22.1% | [4] 0.95% | [5] 9.8% | [6] 9.05%

c1ccc(CN2C3C4N(Cc5ccccc5)C2C2N(Cc5ccccc5)C(C(N2Cc2ccccc2)N4Cc2ccccc2)N3Cc2ccccc2)cc1
inactive: [1] 10.1% | [2] 2.35% | [3] 21.9% | [4] 3.2% | [5] 11.8% | [6] -3.6%

CC/C=C(C)/C=N\NC(=O)c1ccc[n+](C)c1
inactive: [1] 21.8% | [2] 12.6% | [3] 17.6% | [4] 23.6% | [5] -3.9% | [6] 2.55%

COC(=O)CCCCCCCCC(=O)OC
inactive: [1] 8.9% | [2] 33.8% | [3] 8.8% | [4] 8.95% | [5] 25.8% | [6] 7.15%

Cn1c(=O)cc2[nH]c3ccccc3n2c1=O
inactive: [1] 9.5% | [2] 22.4% | [3] -10% | [4] -5.7% | [5] 4.6% | [6] -19.7%

CC1=CC(=O)N(NC(N)=O)C1=O
inactive: [1] -11.4% | [2] -2.9% | [3] -9.5% | [4] -27.9% | [5] -16.4% | [6] 2.15%

Nc1nc(N)nc(-c2ccccc2NC(=O)c2ccccc2N)n1
inactive: [1] 2.15% | [2] 14.3% | [3] -0.25% | [4] 8.5% | [5] 6.85% | [6] 18%

O=C1C2C(Cl)C(Cl)C(Cl)C(Cl)C2C(=O)N1NC1CCC([N+](=O)[O-])CC1[N+](=O)[O-] (stereo unspecified)
inactive: [1] -22.9% | [2] -16.4% | [3] -18.5% | [4] 17.4% | [5] 2.5% | [6] 10.1%

COC(=O)c1ccccc1NC(=O)/C(=N\NC(C)(C)C)C(C#N)c1nc(-c2ccc([N+](=O)[O-])cc2)cs1 (stereo unspecified)
inactive: [1] -4.35% | [2] 14% | [3] -0.6% | [4] 18.6% | [5] 26.1% | [6] -8.3%

COc1ccc(N)c(C(=O)CCNC(C)=O)c1
inactive: [1] -23.2% | [2] -9.7% | [3] -21.2% | [4] -7.05% | [5] -26.6% | [6] -25.4%

CC(C)(CO)C(O)C(=O)NCCO (stereo unspecified)
inactive: [1] 14.8% | [2] -0.15% | [3] 6.05% | [4] 5.15% | [5] 3.3% | [6] -10.4%

Cc1cn(C2CC(O)C(COC(N)=O)O2)c(=O)[nH]c1=O (stereo unspecified)
inactive: [1] -38.2% | [2] -20.9% | [3] -11.6% | [4] -5.3% | [5] -44.3% | [6] 2.35%

CC(=S)N=Cc1c(C)[nH]n(-c2ccccc2)c1=O
inactive: [1] -49.4% | [2] -29.8% | [3] -41.4% | [4] 19.6% | [5] -57.7% | [6] -31.9%

CN(C)C1=NC(NC2CCCCC2)(N(C)C)OC(N(C)C)=N1 (stereo unspecified)
inactive: [1] 1% | [2] -0.9% | [3] 3.2% | [4] 20.2% | [5] 1.9% | [6] 10.8%

O=C(CN1CCN(c2ccccc2)CC1)N1CCc2c([nH]c3ccccc23)C1c1cccnc1 (stereo unspecified)
inactive: [1] 2.45% | [2] -19.8% | [3] -19.6% | [4] 28.6% | [5] 4.35% | [6] -21.6%

C/C(=N\N(C)S(=O)(=O)c1ccc(C)cc1)c1ccccc1
inactive: [1] 10.1% | [2] -6.9% | [3] -5.5% | [4] -30.1% | [5] -10.1% | [6] 0.65%
